# Values joined by “and” are separate entries in the source; they are usually repeats but may differ in a detail not shown here. Equal values may be shown once. Results filed as inconclusive are left out. A call without a number means that no potency is given here. A structure can be active in one record and inactive in another. Active and inactive are the calls of the source. Unless noted, calls follow the shape of the dose curve; as a rule, active = well fitted curve in the direction sought with a large enough effect in the repeat runs; inconclusive = weak or mixed curves; inactive = no such curve, though single readings can be large; an effect the other way counts as inactive or inconclusive.
# Tests used:
# [1] = qHTS assay for small molecule agonists of the p53 signaling pathway (AID 651631; calls by dose curve; also: nearly all actives have a fitted effect of over 15% in size; also: potency is read from the fitted curve at half-maximal effect)
# Procedure, shortened: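 Beta-lactamase reporter activity under p53 response elements was quantified in HCT-116 cells by FRET fluorescence, following 16 h incubation with test compounds at 37 °C and 2 h substrate development at room temperature.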
# [2] = qHTS assay for small molecules that induce genotoxicity in human embryonic kidney cells expressing luciferase-tagged ATAD5 (AID 651632); also: nearly all actives have a fitted effect of over 15% in size; also: potency is read from the fitted curve at half-maximal effect
# Procedure, shortened: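 DMSO vehicle served as the control. HEK293T reporter cells, 16 hr at 37C, then 30 min Amplite at room temperature; ATAD5 induction is measured as luciferase activity.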
# [3] = qHTS assay for small molecule agonists of the p53 signaling pathway - cell viability (AID 651633; calls by dose curve; also: nearly all actives have a fitted effect of over 30% in size; also: potency is read from the fitted curve at half-maximal effect)
# Procedure, shortened: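 p53RE-bla cells, seeded at 4,000 per well and rested 5 h at 37 C/5% CO2, received compounds in DMSO for 16 h at 37 C. CellTiter-Glo was then added, and luminescence was read after 30 min at room temperature to gauge cytotoxicity.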
# [4] = qHTS assay for small molecules that induce genotoxicity in human embryonic kidney cells expressing luciferase-tagged ATAD5 - cell viability (AID 651634; calls by dose curve; also: nearly all actives have a fitted effect of over 25% in size; also: potency is read from the fitted curve at half-maximal effect)
# Procedure, shortened: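 Here HEK293T cells with the ATAD5 luciferase reporter are incubated with test compounds for 15.5 hr, and cytotoxicity is then gauged by measuring protease activity in live cells using fluorescence.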
# [5] = qHTS assay for small molecule disruptors of the mitochondrial membrane potential - cell viability (AID 720634; calls by dose curve; also: nearly all actives have a fitted effect of over 20% in size; also: potency is read from the fitted curve at half-maximal effect)
# Procedure, shortened: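 Viability of HepG2 cells is scored from ATP content by luminescence; cells are exposed to compound for 1 hr at 37 C and 5% CO2, then dosed with m-MPI dye before the CellTiter-Glo reagent.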
# [6] = qHTS assay for small molecule disruptors of the mitochondrial membrane potential (AID 720635); also: potency is read from the fitted curve at half-maximal effect
# Procedure, shortened: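 HepG2 cells (2,000/well) attached overnight at 37C, then took compound for 1 hr at 37C, 5% CO2. Mito-MPS dye was added for 30 min; fluorescence was read at 490/535 nm (monomers) and 540/590 nm (aggregates).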
# [7] = qHTS assay to test for compound auto fluorescence at 590 nm (red) in HepG2 cells (AID 720674)
# Procedure, shortened: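 Intrinsic compound fluorescence in the red window (Ex/Em 540/590 nm) is measured in attached HepG2 cells exposed for 1 hr, DMSO vehicle as baseline, benchmarked to Rose Bengal sodium.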
# [8] = qHTS assay to test for compound auto fluorescence at 535 nm (green) in HepG2 cells (AID 720675)
# [9] = qHTS assay to test for compound auto fluorescence at 460 nm (blue) in HEK293 cells (AID 720678); also: potency is read from the fitted curve at half-maximal effect
# Procedure, shortened: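 Blue-channel (Ex/Em 405/460 nm) intensity measured in HEK293 cultures after overnight compound exposure at 37C; signal expressed relative to triamterene. Cells plated 2,000 per well in 10% dialyzed FBS medium and allowed 4-5 hr to attach.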
# [10] = qHTS assay to test for compound auto fluorescence at 590 nm (red) in HEK293 cells (AID 720679)
# Procedure, shortened: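 Red-channel autofluorescence (Ex/Em 540/590 nm; Rose Bengal sodium reference) was measured after overnight 37C, 5% CO2 exposure of attached HEK293 cells, 2,000 per well in medium with 10% dialyzed FBS.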
# Tags tell the direction and shape of the fitted curve or compound fluorescence and quenching.
Compound,Potency [1],Potency [2],Potency [3],Potency [4],Potency [5],Potency [6],outcome [7],outcome [8],Potency [9],outcome [10]
S=c1nc[nH]c2nc[nH]c12,8.41 µM (active) and 5.31 µM (active),inactive,1.88 µM (active) and 1.19 µM (active),inactive,inactive,inactive,inactive,inactive,inactive,inactive
C=C1C2CCC(C2)C1(C)C (configuration not stated),inactive,inactive,inactive,inactive,inactive,inactive,–,inactive,inactive,inactive
CC(=O)Nc1ccc(C(=O)O)cc1,inactive,inactive,inactive,inactive,inactive,inactive,inactive,inactive,inactive,inactive
CCOC(=O)[C@H](CCc1ccccc1)N[C@@H](C)C(=O)N1Cc2ccccc2C[C@H]1C(=O)O,inactive,inactive,inactive,inactive,inactive,inactive,inactive,inactive,inactive,inactive
CC1Cc2ccccc2N1NC(=O)c1ccc(Cl)c(S(N)(=O)=O)c1 (configuration not stated),inactive,inactive,inactive,inactive,inactive,inactive,inactive,inactive,inactive,inactive
CC(C)(CO)COC(=O)C(C)(C)CO,inactive,inactive,inactive,inactive,inactive,inactive,inactive,inactive,inactive,inactive
CN(C)c1ccc(C(=N)c2ccc(N(C)C)cc2)cc1,4.28 µM (active) and 5.88 µM (active),inactive,inactive,48 µM (active) and 46.7 µM (active),inactive,27 µM (active) and 46.7 µM (active),inactive,inactive,inactive,inactive
C=CC(=O)OCCCCCCCC(C)C,inactive,inactive,inactive,inactive,inactive,inactive,inactive,inactive,inactive,inactive
Clc1cc(Cl)c(Cl)cc1Cl,inactive,inactive,inactive,inactive,inactive,inactive,–,inactive,inactive,inactive
CCCCNC(N)=O,inactive,inactive,inactive,inactive,inactive,inactive,–,inactive,inactive,inactive
CCCCCCOC(C)=O,inactive,inactive,inactive,inactive,inactive,inactive,inactive,inactive,inactive,inactive
C=C(C)C(=O)OCC(CC)(COC(=O)C(=C)C)COC(=O)C(=C)C,inactive,inactive,inactive,inactive,inactive,inactive,inactive,inactive,inactive,inactive
CCCCOCCO,inactive,inactive,inactive,inactive,inactive,inactive,inactive,inactive,inactive,inactive
OC[C@@H](O)[C@@H](O)[C@H](O)[C@@H](O)CO,inactive,inactive,inactive,inactive,inactive,inactive,–,inactive,inactive,inactive
C=C(C)C(=O)OCCCCCC,inactive,inactive,inactive,inactive,inactive,–,inactive,inactive,inactive,inactive
CCC(C)C=O (configuration not stated),inactive,inactive,inactive,inactive,inactive,inactive,–,inactive,inactive,inactive
C[C@@H]1O[C@@H](OC[C@H]2O[C@@H](Oc3c(-c4ccc(O)c(O)c4)oc4cc(O)cc(O)c4c3=O)[C@H](O)[C@@H](O)[C@@H]2O)[C@H](O)[C@H](O)[C@H]1O,inactive,inactive,inactive,inactive,inactive,inactive,–,inactive,inactive,inactive
c1ccc2[nH]cnc2c1,inactive,inactive,inactive,inactive,inactive,inactive,inactive,inactive,inactive,inactive
Cc1ccc(C)c(C)c1,inactive,inactive,inactive,inactive,inactive,inactive,inactive,inactive,inactive,inactive
Cc1cc(O)c2c(c1)C(=O)c1cc(O)cc(O)c1C2=O,10.6 µM (active),inactive,inactive and 61.1 µM (active),23.8 µM (active) and 54.5 µM (active),15 µM (active),1.68 µM (active) and 545 nM (active),–,inactive,inactive,inactive
Nc1nc2ncc(CNc3ccc(C(=O)N[C@@H](CCC(=O)O)C(=O)O)cc3)nc2c(=O)[nH]1,inactive,inactive,inactive,inactive,inactive,inactive,inactive,inactive,44.7 µM [fluorescent] (active),inactive
Oc1ccc(OCc2ccccc2)cc1,9.02 µM (active),12.7 µM (active),inactive,inactive,inactive,10.1 µM (active) and 23.8 µM (active),–,inactive,inactive,inactive
O=C(Oc1ccccc1)c1ccc(O)cc1,inactive,inactive,inactive,inactive,61.1 µM (active),61.1 µM (active),inactive,inactive,inactive,inactive
NS(=O)(=O)c1cc2c(cc1Cl)NC=NS2(=O)=O,inactive,inactive,inactive,inactive,inactive,inactive,–,inactive,inactive,inactive

Compound,Potency [1],Potency [2],Potency [3],Potency [4],Potency [5],Potency [6],outcome [7],outcome [8],Potency [9],outcome [10]
CCCCC(CC)COC(=O)/C=C\C(=O)OCC(CC)CCCC (configuration not stated),inactive,inactive,inactive,inactive,inactive,inactive,inactive,inactive,inactive,inactive
NCc1cccc(CN)c1,inactive,inactive,inactive,inactive,inactive,inactive,inactive,inactive,inactive,inactive
CC1(C)O[C@@H]2C[C@H]3[C@@H]4C[C@H](F)C5=CC(=O)CC[C@]5(C)[C@H]4[C@@H](O)C[C@]3(C)[C@]2(C(=O)CO)O1,inactive,inactive,inactive,inactive,inactive,inactive,inactive,inactive,inactive,inactive
COC(=O)c1ccccc1O,inactive,inactive,inactive,inactive,inactive,inactive,inactive,inactive,inactive,inactive
O=C(c1ccc(O)cc1)c1ccc(O)cc1O,27.6 µM (active),inactive,inactive,inactive,55 µM (active),19.5 µM (active) and 54.5 µM (active),–,inactive,inactive,inactive
CC[Si](OC(C)=O)(OC(C)=O)OC(C)=O,inactive,inactive,inactive,inactive,inactive,inactive,inactive,inactive,inactive,inactive
c1ccc2ccccc2c1,inactive,inactive,inactive,inactive,inactive,inactive,–,inactive,inactive,inactive
O=C1O[C@H](CO)[C@@H](O)[C@H](O)[C@H]1O,inactive,inactive,inactive,inactive,inactive,inactive,–,inactive,inactive,inactive
C=C(C#N)C(=O)OCC,inactive,inactive,inactive,inactive,inactive,–,inactive,inactive,inactive,inactive
C=C(C)C(=O)OCCCCCCCCCCCC,inactive,inactive,inactive,inactive,inactive,–,inactive,inactive,inactive,inactive
O=[N+]([O-])c1cccc(Cl)c1,inactive,inactive,inactive,inactive,inactive,inactive,inactive,inactive,inactive,inactive
Nc1cc(-c2ccncc2)c[nH]c1=O,inactive,inactive,inactive,inactive,inactive,inactive,–,inactive,inactive,inactive
OCC1CCCO1 (configuration not stated),inactive,inactive,inactive,inactive,inactive,inactive,–,inactive,inactive,inactive
CC(C)(C)C1CCC(O)CC1 (configuration not stated),inactive,inactive,inactive,inactive,inactive,inactive,inactive,inactive,inactive,inactive
CCCCC/C=C\C/C=C\CCCCCCCC(=O)OC,inactive,inactive,inactive,inactive,–,–,inactive,inactive,inactive,inactive
COC(=O)c1ccc(C(=O)OC)cc1,inactive,inactive,inactive,inactive,–,inactive,–,inactive,inactive,inactive
CC(=O)CCc1ccccc1,inactive,inactive,inactive,inactive,–,inactive,inactive,inactive,inactive,inactive
OCCOCCOCCOCCO,inactive,inactive,inactive,inactive,–,inactive,inactive,inactive,inactive,inactive
C=C(C)C(=O)OCCC[Si](OC)(OC)OC,inactive,inactive,inactive,inactive,–,76.1 µM (active) and inactive,–,inactive,inactive,inactive
CCCCC(CC)C(=O)OCCOCCOCCOC(=O)C(CC)CCCC (configuration not stated),inactive,inactive,inactive,inactive,–,inactive and 15.4 µM (active),inactive,inactive,inactive,inactive
CCc1ccc(O)cc1,inactive,inactive,inactive,inactive,–,54.7 µM (active),–,inactive,inactive,inactive
CCCCCCCCCCCCN,inactive,inactive,inactive and 27.3 µM (active),–,inactive,–,inactive,inactive,inactive,inactive
COCC(C)O (configuration not stated),inactive,inactive,inactive,inactive,–,–,inactive,inactive,inactive,inactive
CCCCC(CC)COC(=O)CCCCCCCC(=O)OCC(CC)CCCC (configuration not stated),inactive,inactive,inactive,inactive,inactive,–,inactive,inactive,inactive,inactive

# — PubChem BioAssay (Tox21)
